Test results as given in PubChem BioAssay (NCI).
This is part of a sample that, as a whole, favours compounds with a hit. Of some 83,000 tested, about 20% had one in any assay.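 Single-concentration screen, 48 h exposure, 96-well plates. Endpoint: percent growth. Below 10 = active.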 Unmarked numbers belong to inactive results. Calls of active or inactive are those of the source.

What was measured:
Test in all cases: NCI-60 one-dose screen, 48 h (100 = growth as untreated, 0 = no growth, -100 = all killed)
Conditions in all cases: 10 µM
[1] = system: K-562 leukemia
[2] = system: MALME-3M melanoma
[3] = system: MDA-MB-231 breast
[4] = system: RXF 393 renal
[5] = system: SF-268 CNS
[6] = system: SF-295 CNS
[7] = system: SF-539 CNS
[8] = system: UACC-257 melanoma
[9] = system: M14 melanoma
[10] = system: HCT-15 colon
[11] = system: HT29 colon
[12] = system: SNB-75 CNS
[13] = system: SNB-19 CNS
[14] = system: U251 CNS
[15] = system: PC-3 prostate
[16] = system: SK-MEL-5 melanoma
[17] = system: UACC-62 melanoma
[18] = system: LOX IMVI melanoma
[19] = system: SK-MEL-28 melanoma

Compound	growth [1]	growth [2]	growth [3]	growth [4]	growth [5]	growth [6]	growth [7]	growth [8]	growth [9]	growth [10]	growth [11]	growth [12]	growth [13]	growth [14]	growth [15]	growth [16]	growth [17]	growth [18]	growth [19]
COc1cc(/C=N/NC(=O)c2ccccc2Nc2cccc(C(F)(F)F)c2)cc(OC)c1OC	12.3%	11.5%	28.5%	4.73% (active)	20.4%	-14.8% (active)	-0.572% (active)	49.6%	177%	7.05% (active)	8.62% (active)	4.15% (active)	61.4%	-32.1% (active)	-35.3% (active)	29.2%	10.3%	11.9%	39.3%
O=C1/C(=C\c2ccc(Cl)cc2)CN(C(=O)c2ccccc2)C/C1=C\c1ccc(Cl)cc1	4.94% (active)	64.8%	25%	-22.5% (active)	26.9%	1.64% (active)	61.4%	67.5%	2.03% (active)	10.4%	-84.9% (active)	51.4%	68.2%	-74% (active)	25.8%	66.8%	34.6%	-51.8% (active)	59.7%
O=C(Nc1cccc(-n2cc(-c3ccncc3)c(-c3ccc(O)c(Cl)c3)n2)c1)c1cc(C(F)(F)F)cc(C(F)(F)F)c1	35.9%	70.4%	-45% (active)	33.5%	76.8%	24.9%	56.1%	66.9%	59.6%	44.9%	48.2%	59.4%	88.4%	33.1%	24.2%	56.4%	72.4%	37.1%	70.8%
COc1ccc(/C=C/C(C)=N/OCC(=O)O)cc1	99.9%	96.7%	120%	101%	107%	100%	101%	112%	100%	102%	105%	100%	103%	95.2%	94.4%	101%	113%	96.9%	114%
O=C(Nc1cccc(-n2cc(-c3ccncc3)c(-c3ccc(O)c(Cl)c3)n2)c1)c1cccc(C(F)(F)F)c1	19.3%	24.6%	-58.9% (active)	-12.4% (active)	51.7%	7.62% (active)	27.4%	33.3%	28.4%	23.8%	31.8%	39.4%	69.7%	-27.9% (active)	21%	34.6%	37.9%	33%	43.9%
COc1cc2nc(Nc3cccc(NC(C)=O)c3)nc(N)c2cc1OC	103%	101%	86.9%	94.1%	92.3%	131%	101%	98.3%	107%	93.8%	111%	85%	103%	94.7%	60%	95.5%	91.7%	86.7%	90.3%
Cc1ccc(CC#N)cc1C	73.8%	121%	97.2%	83.2%	86.2%	93%	87.5%	127%	96.9%	95.4%	110%	101%	94.6%	89.9%	164%	99.3%	103%	96.7%	137%
N#CCCN(NC(=O)OCc1ccccc1)C(=O)OCc1ccccc1	106%	105%	113%	111%	106%	99.1%	106%	107%	103%	107%	106%	81.4%	108%	102%	93.4%	108%	101%	94.3%	119%
CCOC(=O)c1ccoc1	93.8%	100%	128%	110%	108%	108%	95.6%	80.3%	106%	97%	95.1%	94.4%	97.7%	101%	99.7%	99.6%	101%	99.6%	106%
COc1ccc(S(=O)(=O)NCCCNc2nccc(-c3c(-c4ccc(F)cc4)nc4sccn34)n2)cc1	17.6%	57.7%	75.4%	68.1%	50.6%	45.7%	93.7%	67.7%	57.3%	57.2%	11%	49.3%	99.1%	50%	52.9%	49.5%	48.5%	40.1%	73.5%
COc1ccc(NC2=NC(C)(CO)CS2)cc1 (stereo not drawn)	98.7%	112%	97.5%	130%	103%	109%	89.7%	-25.7% (active)	101%	90.3%	105%	83.5%	103%	101%	82.2%	96.3%	96.1%	95.7%	106%
COc1ccc(-c2nn(-c3cccc(NC(=O)c4ccc(N5CCOCC5)c(C(F)(F)F)c4)c3)cc2-c2ccncc2)cc1Cl	23.6%	48.7%	66.4%	18.7%	70.7%	9.97% (active)	41%	67.8%	65%	53.5%	11.2%	47%	81.4%	23.6%	42.7%	68.2%	74.3%	74.2%	72.3%
COc1ccc(-c2nn(-c3cccc(NC(=O)c4cc(C(F)(F)F)cc(C(F)(F)F)c4)c3)cc2-c2ccncc2)cc1Cl	31.3%	42.5%	74%	62.8%	72.6%	53.9%	67.4%	62%	64%	73.7%	61%	60.9%	90.8%	54.7%	40.7%	62.9%	73.6%	80.3%	67.3%
FC(F)(F)c1ccc(-c2cnc(Cl)nc2N2CCC3(CC2)OCCO3)cc1	93.2%	78.4%	102%	105%	93.5%	89.7%	99.3%	106%	96.6%	93.6%	96.9%	93.8%	102%	85.3%	87.2%	93.8%	96.8%	90.4%	102%
COc1ccc(-c2nn(-c3cccc(NC(=O)Nc4ccc(Cl)c(C(F)(F)F)c4)c3)cc2-c2ccncc2)cc1Cl	15.4%	-8.87% (active)	0.455% (active)	19.3%	31%	-2.09% (active)	-7.12% (active)	-7.89% (active)	6.17% (active)	16.3%	2.78% (active)	25.6%	32.2%	-41.1% (active)	2.84% (active)	14.7%	-2.96% (active)	19.9%	23%
CCOC(=O)C1(CC(C)C)CCOC1=O (stereo not drawn)	97.8%	101%	109%	118%	98.7%	99.5%	97.7%	97.7%	106%	96.7%	104%	86.8%	102%	95.2%	93.3%	104%	96.7%	96.8%	103%
CN(C)CCN=c1nc2c(c(N)n1-c1ccccc1)c(=S)n(-c1ccccc1)c(=S)n2-c1ccccc1	-11.4% (active)	-89.5% (active)	-13% (active)	-39.1% (active)	24%	-61.5% (active)	-86.9% (active)	-74.6% (active)	-84.4% (active)	18.8%	-35.7% (active)	79%	26.1%	2.1% (active)	31%	-98.8% (active)	-90.3% (active)	-61.4% (active)	-100% (active)
